PubChem BioAssay (NCI)
The panel holds about 83,000 compounds, 20% with a hit somewhere; the sample as a whole holds those more often.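 Percent growth is the endpoint: 0 to 100 indicates growth inhibition (40 means 60% inhibition), 0 means no net growth, and negative values indicate cell death.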 The source made the active and inactive calls. How the source made its calls: active means growth percent below 10; inactive means the rest.

Experiments:
Experiment in all cases: NCI-60 one-dose screen, 48 h (100 = growth as untreated, 0 = no growth, -100 = all killed)
Conditions in all cases: 10 µM unless noted
RPMI-8226 leukemia = tested on: RPMI-8226 leukemia
OVCAR-8 ovarian = tested on: OVCAR-8 ovarian
OVCAR-5 ovarian = tested on: OVCAR-5 ovarian
OVCAR-4 ovarian = tested on: OVCAR-4 ovarian
SK-OV-3 ovarian = tested on: SK-OV-3 ovarian
OVCAR-3 ovarian = tested on: OVCAR-3 ovarian
HS 578T breast = tested on: HS 578T breast
NCI/ADR-RES ovarian = tested on: NCI/ADR-RES ovarian
BT-549 breast = tested on: BT-549 breast
MDA-MB-435 melanoma = tested on: MDA-MB-435 melanoma
SW-620 colon = tested on: SW-620 colon
MCF7 breast = tested on: MCF7 breast
HCT-116 colon = tested on: HCT-116 colon
HCC-2998 colon = tested on: HCC-2998 colon
KM12 colon = tested on: KM12 colon
T-47D breast = tested on: T-47D breast
IGROV1 ovarian = tested on: IGROV1 ovarian

Measured: growth

C/C(=N\NC(N)=O)c1c(O)sc(=O)[nH]c1=O
inactive: RPMI-8226 leukemia 102% | OVCAR-8 ovarian 99.9% | OVCAR-5 ovarian 102% | OVCAR-4 ovarian 105% | SK-OV-3 ovarian 115% | OVCAR-3 ovarian 114% | HS 578T breast 91.4% | NCI/ADR-RES ovarian 105% | BT-549 breast 95.3% | MDA-MB-435 melanoma 104% | SW-620 colon 97.5% | MCF7 breast 93.4% | HCT-116 colon 91% | HCC-2998 colon 110% | KM12 colon 100%

O=C1Nc2ccc(Cl)cc2/C1=C/c1ccc(OCC(=O)c2ccc(Br)cc2)cc1
inactive: RPMI-8226 leukemia 101% | OVCAR-8 ovarian 96% | OVCAR-5 ovarian 93.2% | OVCAR-4 ovarian 91.7% | SK-OV-3 ovarian 79.9% | OVCAR-3 ovarian 90.3% | HS 578T breast 89.3% | NCI/ADR-RES ovarian 93.3% | T-47D breast 84.2% | BT-549 breast 118% | MDA-MB-435 melanoma 99.1% | SW-620 colon 89.9% | MCF7 breast 80.1% | HCC-2998 colon 99.5% | KM12 colon 59.1%

Cc1ccc(CNS(=O)(=O)/N=C2\NC(=O)NC2=C(Cl)Cl)cc1
active: BT-549 breast -8.68% | HCT-116 colon 9.17%
inactive: RPMI-8226 leukemia 14.5% | OVCAR-8 ovarian 91.2% | OVCAR-5 ovarian 96.7% | OVCAR-4 ovarian 98.7% | IGROV1 ovarian 101% | OVCAR-3 ovarian 88.2% | HS 578T breast 66.1% | T-47D breast 48.7% | MDA-MB-435 melanoma 47.7% | SW-620 colon 32.4% | MCF7 breast 17.2% | KM12 colon 24%

CCOC(=O)c1c(NC(=O)c2cccc(C(F)(F)F)c2)sc2cc(O)ccc12
inactive: RPMI-8226 leukemia 73.9% | OVCAR-8 ovarian 105% | OVCAR-5 ovarian 98.4% | OVCAR-4 ovarian 104% | OVCAR-3 ovarian 98.6% | HS 578T breast 88.1% | T-47D breast 64% | BT-549 breast 89.7% | MDA-MB-435 melanoma 104% | SW-620 colon 103% | MCF7 breast 46.6%

Cc1ccc2c(n1)C(=O)C(Cl)=C(Nc1cccc(C(C)C)c1)C2=O
active: RPMI-8226 leukemia 2.88% | OVCAR-3 ovarian 3.53% | T-47D breast 3.43% | MDA-MB-435 melanoma -70.6% | MCF7 breast -56.7%
inactive: OVCAR-8 ovarian 57.2% | OVCAR-5 ovarian 109% | OVCAR-4 ovarian 22.6% | IGROV1 ovarian 22.1% | HS 578T breast 43.1% | BT-549 breast 58.7% | SW-620 colon 28.3% | HCT-116 colon 13.1% | KM12 colon 80%

CC(C)(C)Nc1nc2c(OCCc3ccccc3)cccn2c1-c1ccc(O)cc1
inactive: RPMI-8226 leukemia 19% | OVCAR-8 ovarian 65.9% | OVCAR-5 ovarian 70.2% | OVCAR-4 ovarian 65% | SK-OV-3 ovarian 110% | OVCAR-3 ovarian 74.9% | HS 578T breast 86.7% | NCI/ADR-RES ovarian 50.4% | BT-549 breast 85.4% | MDA-MB-435 melanoma 72.5% | SW-620 colon 69% | HCT-116 colon 38.2% | HCC-2998 colon 52.2% | KM12 colon 38.2%

CC1=C(C)C(=O)C(Nc2ccccc2)=C(Cl)C1=O
active: OVCAR-4 ovarian -97.9% | T-47D breast -38.9%
inactive: RPMI-8226 leukemia 53.6% | OVCAR-8 ovarian 94.9% | OVCAR-5 ovarian 104% | OVCAR-3 ovarian 102% | HS 578T breast 101% | BT-549 breast 114% | MDA-MB-435 melanoma 102% | SW-620 colon 96.5% | MCF7 breast 90.7% | HCT-116 colon 79.1% | KM12 colon 78.3%

C[C@@H](Nc1c(C#N)cnc2ccc(-c3cnc(N)nc3)cc12)c1ccccc1
inactive: OVCAR-8 ovarian 17.1% | OVCAR-5 ovarian 20.9% | NCI/ADR-RES ovarian 22.5% | MDA-MB-435 melanoma 11% | SW-620 colon 14.9% | MCF7 breast 10.9% | HCC-2998 colon 32% | KM12 colon 18.6%
active: RPMI-8226 leukemia -26.9% | OVCAR-4 ovarian 4.34% | SK-OV-3 ovarian -2.04% | OVCAR-3 ovarian 9.52% | HS 578T breast -13.6% | BT-549 breast -14.1% | HCT-116 colon 5.6%

Cc1cc(C(=O)Nc2sc3c(c2C(N)=O)CCC(=O)C3)ccc1OCCN1CCCCC1
inactive: RPMI-8226 leukemia 85.7% | OVCAR-8 ovarian 101% | OVCAR-5 ovarian 119% | OVCAR-4 ovarian 108% | IGROV1 ovarian 91% | OVCAR-3 ovarian 97.7% | HS 578T breast 102% | T-47D breast 89.4% | BT-549 breast 129% | MDA-MB-435 melanoma 103% | SW-620 colon 86.5% | MCF7 breast 95.3% | HCT-116 colon 84.1% | KM12 colon 88.7%

O=C1[C@H]2Cc3c([nH]c4ccccc34)[C@@H](c3ccc(Br)cc3)N2C(=O)CN1C1CCN(Cc2ccccc2)CC1
inactive: OVCAR-8 ovarian 41.6% | OVCAR-5 ovarian 65% | OVCAR-4 ovarian 48.3% | IGROV1 ovarian 18.7% | HS 578T breast 36.7% | T-47D breast 19.3% | BT-549 breast 93.4% | MDA-MB-435 melanoma 36.9% | SW-620 colon 33.5%
active: RPMI-8226 leukemia 3.9% | MCF7 breast 6.48% | HCT-116 colon 9.04%

CO/N=C1\CCc2c(sc(NC(=O)c3cccc(C(F)(F)F)c3)c2C(N)=O)C1
active: OVCAR-4 ovarian -45.4% | OVCAR-3 ovarian 7.66% | HS 578T breast 5.79% | T-47D breast -18.5% | HCT-116 colon 5%
inactive: RPMI-8226 leukemia 35.4% | OVCAR-8 ovarian 20.9% | OVCAR-5 ovarian 41.4% | IGROV1 ovarian 11.9% | BT-549 breast 49.4% | SW-620 colon 43.4% | KM12 colon 56%

COc1ccc(/C=C2\SC(=Nc3cc(C)on3)NC2=O)cc1
inactive: RPMI-8226 leukemia 98.2% | OVCAR-8 ovarian 102% | OVCAR-5 ovarian 97.6% | OVCAR-4 ovarian 109% | SK-OV-3 ovarian 113% | OVCAR-3 ovarian 116% | HS 578T breast 96.9% | NCI/ADR-RES ovarian 98.6% | T-47D breast 104% | BT-549 breast 88.1% | SW-620 colon 99% | MCF7 breast 89.2% | HCT-116 colon 96.1% | HCC-2998 colon 108% | KM12 colon 108%

Cc1nc2cnc(N)c(C#Cc3cncc(C(=O)Nc4ccc(Cl)c(C(F)(F)F)c4)c3)c2nc1C
active: RPMI-8226 leukemia -10.2% | SW-620 colon -18.9% | MCF7 breast -67.5% | KM12 colon 3.01%
inactive: OVCAR-8 ovarian 69.7% | OVCAR-5 ovarian 54.5% | OVCAR-4 ovarian 65.2% | SK-OV-3 ovarian 120% | HS 578T breast 35.4% | NCI/ADR-RES ovarian 63.9% | T-47D breast 109% | BT-549 breast 86.7% | MDA-MB-435 melanoma 41% | HCC-2998 colon 60.4%

COc1ccc(NC2=C(Cl)C(=O)C(C)=C(C)C2=O)cc1OC
inactive: RPMI-8226 leukemia 88.7% | OVCAR-8 ovarian 97.5% | OVCAR-5 ovarian 103% | OVCAR-4 ovarian 22% | IGROV1 ovarian 39.7% | OVCAR-3 ovarian 95.6% | HS 578T breast 91.2% | BT-549 breast 108% | MDA-MB-435 melanoma 103% | SW-620 colon 101% | MCF7 breast 77.8% | HCT-116 colon 96.4% | KM12 colon 55.2%

O=C(CCN1C(=O)/C(=C/c2ccccc2)SC1=S)N1CCOCC1
inactive: RPMI-8226 leukemia 67.7% | OVCAR-8 ovarian 99.6% | OVCAR-5 ovarian 94.8% | OVCAR-4 ovarian 101% | SK-OV-3 ovarian 98.5% | OVCAR-3 ovarian 110% | HS 578T breast 100% | NCI/ADR-RES ovarian 98.8% | BT-549 breast 104% | SW-620 colon 79% | MCF7 breast 40.9% | HCT-116 colon 89.6% | HCC-2998 colon 112% | KM12 colon 84.3%

CC1=C(C)C(=O)C(Nc2cccc(C(F)(F)F)c2)=C(Cl)C1=O
active: RPMI-8226 leukemia -3.12% | OVCAR-4 ovarian -80.4% | IGROV1 ovarian -7.2% | T-47D breast -39%
inactive: OVCAR-8 ovarian 87.1% | OVCAR-5 ovarian 100% | OVCAR-3 ovarian 70.4% | HS 578T breast 87.6% | BT-549 breast 121% | MDA-MB-435 melanoma 98.5% | SW-620 colon 17.1% | MCF7 breast 35.4%

Cn1c(SCC(=O)c2cccs2)nc2ccccc2c1=O
inactive: RPMI-8226 leukemia 81.7% | OVCAR-8 ovarian 97.5% | OVCAR-5 ovarian 109% | OVCAR-4 ovarian 92.9% | IGROV1 ovarian 74.8% | HS 578T breast 90.8% | T-47D breast 54.2% | BT-549 breast 108% | SW-620 colon 99.7% | HCT-116 colon 93.9% | KM12 colon 99.1%

O=c1[nH]c2ccc(Cl)cc2cc1CSc1ccccc1Nc1nccc(-c2ccc(Cl)cc2)n1
inactive: RPMI-8226 leukemia 84% | OVCAR-8 ovarian 96.5% | OVCAR-5 ovarian 114% | OVCAR-4 ovarian 89% | SK-OV-3 ovarian 122% | OVCAR-3 ovarian 89.3% | HS 578T breast 91.2% | NCI/ADR-RES ovarian 117% | T-47D breast 84.8% | BT-549 breast 113% | MDA-MB-435 melanoma 96.8% | SW-620 colon 91.9% | HCC-2998 colon 119% | KM12 colon 92%

COc1cc2nc(-c3ccc(C(F)(F)F)cc3)cc(OCCCNCC3CCCO3)c2cc1OC (stereo unspecified)
active: RPMI-8226 leukemia -13.1% | MDA-MB-435 melanoma 5.88%
inactive: OVCAR-8 ovarian 35.6% | OVCAR-5 ovarian 40.6% | OVCAR-4 ovarian 62.4% | SK-OV-3 ovarian 86.2% | HS 578T breast 55.6% | NCI/ADR-RES ovarian 41.4% | T-47D breast 38% | BT-549 breast 66.3% | SW-620 colon 16.3% | MCF7 breast 13% | HCT-116 colon 22.6% | HCC-2998 colon 54.4% | KM12 colon 27.3%

COc1ccc(C(=O)c2cc(C(=O)/C=C/c3c(Cl)cccc3Cl)c3cc(C)ccn23)cc1
inactive: RPMI-8226 leukemia 92.6% | OVCAR-8 ovarian 100% | OVCAR-5 ovarian 102% | OVCAR-4 ovarian 106% | IGROV1 ovarian 95.9% | OVCAR-3 ovarian 103% | HS 578T breast 95.7% | T-47D breast 91.7% | BT-549 breast 119% | MDA-MB-435 melanoma 99.6% | SW-620 colon 95.5% | MCF7 breast 98% | HCT-116 colon 99.8% | KM12 colon 100%
